Out of some 190,000 compounds screened, about 930 (0.49%) were called active. The list shows a part of the results. Measured potencies and affinities stand elsewhere. A number with no mark means an inactive call.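 Rule for the calls: active = z-score of insulin promoter reporter brightness in nuclei below -3 at 5 µM, with at least 500 cells counted; inconclusive = wells with under 500 cells, flagged as toxic or sparse; inactive = the rest.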
Test: insulin promoter down-regulators in MIN6 cells, imaging, high-content screening, mouse beta cells (AID 1628)
Conditions: MIN6 insulin promoter GFP reporter, at 5 µM, stronger effect = lower value

Row | SMILES | z-score
1 | COc1ccc(NC(=O)C2CCN(Cc3cnn(-c4ccccc4)c3-n3cccc3)CC2)cc1OC | -4.57 (active)
2 | O=C(N/N=C\c1cn(-c2ccccc2)nc1-c1ccccc1)c1ccc(Br)o1 | 3.24
3 | CCOC(=O)Cc1csc(NC(=O)c2sc3nc4c(C)cc(C)cc4cc3c2N)n1 | 4.73
4 | O=C(NCCCN1CCN(Cc2ccccc2)CC1)C1CCN(c2nnc(-n3cccc3)s2)CC1 | -4.79 (active)
5 | O=C(COC(=O)Cn1cnc2ccccc2c1=O)Nc1cc(Cl)ccc1[N+](=O)[O-] | -4.27 (active)
6 | c1ccc2c(c1)oc1c(N3CCN(Cc4ccc5c(c4)OCO5)CC3)ncnc12 | -6.44 (active)
7 | COc1ccccc1N1CCN(c2cc(C)nc3nc(C)nn23)CC1 | 1.58
8 | Cc1cc(C2C(C#N)=C(N)Oc3n[nH]c(C)c32)c(C)s1 (stereo not given) | 3.37
9 | Oc1[nH]c2c(Cl)cc(Cl)cc2c1N=NC(=S)NCC1CCCO1 (stereo not given) | -3.65 (active)
10 | O=C(OCC(=O)N1CCN(C(=O)c2ccco2)CC1)c1ccccc1OCc1ccccc1 | 11.8
11 | O=C(NC1(C(F)(F)F)NC(=O)N(c2ccc(F)c(Cl)c2)C1=O)c1ccncc1 (stereo not given) | 4.5
12 | CN1CCN(C(=O)/C(=C\c2cccs2)NC(=O)c2ccco2)CC1 | -6.33 (active)
13 | COc1cccc(NC2C=CS(=O)(=O)C2)c1 (stereo not given) | 1.43
14 | Cc1cc(S(=O)(=O)NC2CCCCC2)c(C)s1 | 3.49
15 | O=C(N/N=C/c1cn(-c2ccccc2)nc1-c1ccccc1)c1ccco1 | -4.01 (active)
16 | CCCCC1=CC2=C(c3ccco3)C(=O)C(C)(OC(=O)c3ccc(OC)cc3)C(=O)C2=CN1CC(C)C (stereo not given) | 4.34
17 | COc1ccc(C2=Nn3c(nnc3-c3ccccc3OC)SC2)cc1OC | -3.31 (active)
18 | CCN1C(=O)CSc2ccc(C(=O)NCc3ccccc3OC)cc21 | 3.1
19 | O=C(Cc1nc(-c2ccc([N+](=O)[O-])cc2)cs1)Nc1ccccc1 | 8.58
20 | CCCOc1ccc(Cn2cnc3ccccc32)cc1 | -5.58 (active)
21 | Cc1n[nH]c(C)c1S(=O)(=O)N1CCCC(C(=O)N2CCN(c3ccc(Cl)cc3)CC2)C1 (stereo not given) | -3.2 (active)
22 | CCc1cccc2cc3c(N)c(C(=O)Nc4ccc(S(=O)(=O)N5CCCC5)cc4)sc3nc12 | 8.59
23 | CC1(C)Cc2c(C#N)c(SCC(=O)c3ccccc3)nc(N3CCOCC3)c2CO1 | -3.99 (active)
24 | CC(C)N1CC=C2C(C#N)=C(N)C(C#N)(C#N)C(c3ccccc3)C2C1 (stereo not given) | 5.63

Row | SMILES | z-score
25 | Clc1ccc2[nH]c3c(NCC4CCCO4)ncnc3c2c1 (stereo not given) | -4.6 (active)
26 | O=[N+]([O-])c1ccc(-c2ccc(/C=N/Nc3nc(N4CCCCC4)nc(N4CCCCC4)n3)o2)cc1 | 5.14
27 | CCCN1C(=O)/C(=C/c2c(N3CCNC(=O)C3CC(=O)OC)nc3c(C)cccn3c2=O)SC1=S (stereo not given) | 6.46
28 | Cc1ccc(Nc2cc(C)nn2-c2nc(C)cc(=O)[nH]2)cc1 | -3.51 (active)
29 | Cc1ccc(Nc2nc(N3CCOCC3)c3ccccc3n2)cc1 | -3.61 (active)
30 | COc1cccc(C(=O)CN2C(=O)C(C)(C)Oc3ccc(C(=O)N4CCCCCC4)cc32)c1 | 3.58
31 | COc1ccccc1N1CCN(CC(O)COc2ccc(S(=O)(=O)N3CCOCC3)cc2)CC1 (stereo not given) | -3.8 (active)
32 | CN(C)c1ncc(S(=O)(=O)c2ccc(Cl)cc2)c(-c2ccccc2)n1 | -3.06 (active)
33 | COc1ccc(N2CCN(C(=O)CSc3nc4c(c(=O)n(C)c(=O)n4C)n3C(C)C)CC2)cc1 | -3.09 (active)
34 | O=S(=O)(c1ccc2oc3ccc(S(=O)(=O)N4CCCCC4)cc3c2c1)N1CCCCC1 | -3.18 (active)
35 | N#C/C(=C/c1ccc(N2CCCCC2)o1)C(=O)NCCc1c[nH]c2ccccc12 | 17.5
36 | CCN(CC)c1ccc(/C=C(\C#N)C(=O)c2ccc(Br)cc2)cc1 | 3.66
37 | CCSc1nc2c(c(=O)[nH]c(=O)n2C)n1C | -1.45
38 | Cc1cc(-c2ccccc2)cc(-c2ccccc2)[n+]1C | -5.05 (active)
39 | COc1ccc(/C=C2\CC/C(=C\c3ccc(OC)cc3OC)C2=O)c(OC)c1 | 5.49
40 | COc1ccc(S(=O)(=O)N(CCCN2CCCC2=O)Cc2cc3c(C)ccc(C)c3[nH]c2=O)cc1 | -4.34 (active)
41 | Cn1cc(/C=C2\SC(=S)N(NC(=O)c3ccccc3Cl)C2=O)c2ccccc21 | 7
42 | CCCCNc1ccc2c3c(cccc13)C(=O)N(CCCC)C2=O | 17.1
43 | Cc1[nH]n(-c2ccc([N+](=O)[O-])cc2)c(=O)c1C=NCCN1CCN(C(=O)c2ccccc2F)CC1 | 4.48
44 | COc1cc(C)nc(N2CCCC(C(=O)Nc3cccc(Cl)c3C)C2)n1 (stereo not given) | 3.87
45 | CCCNC(=O)Cn1c(=O)/c(=C\c2ccc(-c3ccc([N+](=O)[O-])cc3)o2)s/c1=C\C(=O)C(C)(C)C | 18.3
46 | Cc1cc(C)c(S(=O)(=O)c2ccccc2C)c(SCC(C)C)n1 | -3.18 (active)
47 | Cc1ccccc1OCC(=O)OC1CCN(C)CC1 | 8.59
48 | CCN(Cc1ccccc1)C(c1cccs1)c1nnnn1C1CCCCC1 (stereo not given) | -3 (active)

Row | SMILES | z-score
49 | O=C1Nc2ccc(Br)cc2C12NNc1ccccc1O2 (stereo not given) | 14.4
50 | Cc1cc(C)c(C(=O)O)c(CC(C)(C)C(=O)O)c1 | 3.14
51 | COc1cc(-c2cc(=O)c3ccccc3o2)ccc1O | -1.08
52 | Cc1nn(Cc2ccccc2Cl)c2sc(C(=O)NCCCn3ccnc3)cc12 | -4.53 (active)
53 | CCCNc1c(F)c(F)c2c(C)c3ccccc3nc2c1F | 5.94
54 | CCOc1ccc(NC2=NCC(=O)N2Cc2cccs2)cc1 | 4.8
55 | CC(C)(C)NC(=O)/C=C/c1ccc(C(F)(F)F)cc1 | -3.15 (active)
56 | CNC(=O)c1ccc(-c2sc3nc(N4CCOCC4)c4c(c3c2N)CC(C)(C)OC4)o1 | 3.23
57 | CC(=O)Nc1sc(/C(C#N)=C\c2cccc(Cl)c2)nc1-c1ccc(C)cc1 | 15.6
58 | CCOC(=O)c1ccc(CSc2nnc(-c3ccncc3)n2N)cc1 | 3.8
59 | Cc1ccc2c(c1)C(c1ccccc1)N(C(=O)c1cc3ccccc3oc1=O)CC(=O)N2 (stereo not given) | -4.42 (active)
60 | CC1(C)Cc2c(c(-c3ccccc3)[nH]c(=O)c2C#N)CO1 | 3.41
61 | CCn1nnc2sc3c(c2c1=O)CCC(C)C3 (stereo not given) | 3.59
62 | COc1ccccc1OCc1nnc(SCC(=O)NCc2ccco2)n1-c1ccccc1 | 0.71
63 | Cc1ccc(NS(=O)(=O)c2cc([N+](=O)[O-])ccc2N/N=C/c2sc(N3CCOCC3)nc2-c2ccccc2)c(C)c1 | 11
64 | CCOc1ccc(CN(Cc2ccco2)C(c2cccs2)c2nnnn2C(C)(C)C)cc1 (stereo not given) | -3.47 (active)
65 | Cc1nc2ccccc2nc1N/N=C/c1ccc(O)cc1O | -3.3 (active)
66 | CCOc1ccc(OCC)c(-c2c(=O)n(OCc3ccc(Cl)cc3)c3ccccc3[n+]2[O-])c1 | 3.34
67 | O=C(COC(=O)c1ccco1)Nc1ccc2c(c1)OCCO2 | 0.45
68 | CN(C)c1ccc(/C=C2\CCC/C(=C\c3ccccc3)C2=O)cc1 | 3.4
69 | CCN(c1ccccc1)S(=O)(=O)c1ccc(C(=O)Nc2nnc(C3CC3)o2)cc1 | -3.06 (active)
70 | Cc1nn(-c2ccccc2)c(C)c1NC(=O)CCl | 3.88
71 | CCN(CC)C(=O)C1CCN(Cc2cccc(OCc3ccccc3)c2)CC1 | -4.22 (active)
72 | O=C(O)C1CCN(C(=O)OCc2ccccc2)CC1 | -4.9 (active)

Row | SMILES | z-score
73 | Cc1cc2nc(C3CCN(Cc4nnnn4Cc4cccs4)CC3)[nH]c2cc1C | -3.92 (active)
74 | COc1ccc(NC(=O)/C(C#N)=C\c2ccc(N3CCOCC3)o2)cc1 | 3.17
75 | CNC(=O)c1ccc(-c2sc3nc(N4CCOCC4)c4c(c3c2N)CCCC4)o1 | -3.66 (active)
76 | CCOc1cc(N(CC)CC)ccc1/C=C(/C#N)c1nc2ccccc2[nH]1 | 8.11
77 | O=C(O)CCC(=O)N1CC=C(c2ccccc2)CC1 | -3.14 (active)
78 | C=C(C)c1cccc(C(C)(C)NC(=O)NCC2COCCO2)c1 (stereo not given) | 0.86
79 | CN1CCN(Cc2nc(N)nc(Nc3ccc4c(c3)OCCO4)n2)CC1 | 4.73
80 | CCc1c(C)nc2ncnn2c1N1CCC(C(=O)NCc2cccc(OC)c2)CC1 | -5.78 (active)
81 | Cc1noc(C)c1S(=O)(=O)N1CCC(C(=O)N2CCN(C3CCCC3)CC2)CC1 | 3.05
82 | COc1ccc(CC(=O)NNC(=S)Nc2ccccc2)cc1Cl | 2.56
83 | COCCN(CCOC)Cc1cc(=O)oc2cc3c(cc12)CCC3 | 3.14
84 | CSc1ccc(NC(=O)Nc2cccn(Cc3ccccc3)c2=O)cc1 | -5.72 (active)
85 | CCCCC(=O)NC(c1cccs1)c1cc(Cl)c2cccnc2c1O (stereo not given) | -5.86 (active)
86 | CN(c1ccccc1)c1ccc(/C=c2\s/c(=C(/C#N)C(=O)C(C)(C)C)n(Cc3ccco3)c2=O)cc1 | 12.8
87 | Cc1ccc(-c2nnc(Cc3ccc([N+](=O)[O-])cc3)o2)cc1 | 2.29
88 | CCN1CCC2(CC1)N=C(c1ccc(F)cc1)C(=S)N2 | 4.47
89 | CCOC(=O)c1c(-c2ccc(C)cc2)csc1NC(=O)/C(C#N)=C/c1ccc(O)c(OC)c1 | 8.18
90 | CCOc1cc(C)c(S(=O)(=O)Nc2ccc3cn[nH]c3c2)cc1C | 4.24
91 | COC(=O)c1ccccc1NC(=O)Cn1cnc2cc(C)c(C)cc21 | -3.24 (active)
92 | CCOc1ccc(-n2c(SCC(=O)NC(C)CC)nc3n[nH]c(C)c3c2=N)cc1 (stereo not given) | 3
93 | CC1CN(Cc2cc(=O)[nH]c(C3CC3)n2)CC(C)O1 (stereo not given) | -3.69 (active)
94 | COc1cc(/C=C/C(=O)c2ccccc2O)cc(OC)c1OC | -0.68
95 | COCCN(C(=S)Nc1ccc(C)cc1C)C(C)c1cccs1 (stereo not given) | 1.14

Reference: PubChem BioAssay AID1628 (Sanford-Burnham Center for Chemical Genomics, 2009)
